Laboratory results: PubChem BioAssay AID1220 (Sanford-Burnham Center for Chemical Genomics, 2008)
Out of some 190,000 compounds screened, about 1,300 (0.68%) were called active. The full list was thinned out, with actives kept by preference. Values without a mark were called inactive. Rule as the data show it: active = inhibition above about 50%; inactive = the rest.

molecular target: Mannose-6-phosphate isomerase (Homo sapiens) (UniProt P34949); experiment: MPI inhibition at elevated mannose 6-phosphate – biochemical, fluorescence intensity, high mannose 6-phosphate, primary screen (AID 1220); details: recombinant PMI enzyme, coupled fluorescence intensity; at 20 µM; active compounds read high
Sequence (P34949 whole entry, looked up): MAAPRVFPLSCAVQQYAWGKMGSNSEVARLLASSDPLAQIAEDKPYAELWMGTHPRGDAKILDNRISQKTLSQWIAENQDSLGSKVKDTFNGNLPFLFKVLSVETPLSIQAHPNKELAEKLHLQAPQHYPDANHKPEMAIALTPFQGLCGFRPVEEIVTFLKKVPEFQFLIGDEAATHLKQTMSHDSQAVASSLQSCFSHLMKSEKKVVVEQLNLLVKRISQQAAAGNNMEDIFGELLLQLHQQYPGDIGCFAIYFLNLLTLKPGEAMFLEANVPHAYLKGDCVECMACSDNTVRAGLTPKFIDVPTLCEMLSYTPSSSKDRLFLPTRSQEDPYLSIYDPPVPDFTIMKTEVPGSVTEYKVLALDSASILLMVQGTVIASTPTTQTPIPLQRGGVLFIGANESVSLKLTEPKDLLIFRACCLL

| Structure (SMILES) | inhibition |
| --- | --- |
| CCC(=O)NC1=C(NC(C)c2ccccc2)C(=O)c2ccccc2C1=O (stereo not given) | -10.2% |
| CC1CCN(C(c2ccccc2)c2nnnn2C(C)(C)C)CC1 (stereo not given) | -19.6% |
| Cc1cc(/C=C2\NC(=O)N(Cc3ccc(Cl)cc3)C2=O)c(C)n1C | -58.7% |
| COc1ccc(-c2nnc3ccc(SCC(=O)N4CCOCC4)nn23)cc1 | -2.8% |
| CCN=c1scc(-c2cccs2)n1/N=C/c1cc(OC)ccc1O | -21.1% |
| Cc1c(C(=O)NCC2CCCO2)oc2ccc(S(=O)(=O)N3CCCCC3)cc12 (stereo not given) | -6.8% |
| CCN(CC)S(=O)(=O)c1cccc(NC(=O)COC(=O)c2cc(=O)c3ccccc3o2)c1 | 9.7% |
| COCCN1CC(=O)N(c2cccc(C)c2C)C(c2ccc(Cl)cc2)C1=O (stereo not given) | -1.2% |
| O=C(NC1CCN(S(=O)(=O)c2ccccc2)CC1)C1CCCCC1 | 7.7% |
| CCCCCn1c(NC(=O)c2ccco2)c(S(=O)(=O)c2ccc(C)cc2)c2nc3ccccc3nc21 | 50.2% (active) |
| CCCN1C(=O)/C(=C\C=C2/C=CN(CC)c3ccccc32)SC1=S | 65.3% (active) |
| CCOC(=O)C1=C(C)NC(C)=C(C(=O)OCC)C1C(=O)OCC(N)=O | -7.6% |
| COc1c(Cl)cc(C(=O)Nc2ccccc2C(=O)O)cc1Cl | 0.7% |
| CCOC(=O)c1cc2c(ccn2C)n1Cc1ccccc1C | 22.3% |
| CC(NS(=O)(=O)c1ccc(Br)cc1)C(c1cccs1)N1CCOCC1 (stereo not given) | 10.2% |
| CN(Cc1ccon1)C(=O)CC1C(=O)NCCN1CC(C)(C)C (stereo not given) | 35.3% |
| COc1ccc(CN2CCNC(=O)C2CC(=O)N2CCCCO2)cc1OC (stereo not given) | 45.9% |
| O=C(OCC(=O)N1CCCCC1)c1ccccc1SCC(=O)N1CCCCC1 | -4% |

| Structure (SMILES) | inhibition |
| --- | --- |
| Cc1ccc(C)c(N=Cc2ccc(-c3ccc([N+](=O)[O-])cc3)o2)c1 | 10.6% |
| COC(=O)c1ccc(COC(=O)CNC(=O)c2ccco2)cc1 | 1.5% |
| O=C(NC(=S)NCCCN1CCOCC1)c1cccc2ccccc12 | 1% |
| COc1ccc(OC)c(-n2c(-c3cccc(S(=O)(=O)N(C)C)c3)n[nH]c2=S)c1 | 15.9% |
| COc1ccccc1Oc1ccc2c(c1)C(=O)N(c1ccc(Br)c3cccnc13)C2=O | 8.4% |
| Cc1ccc(C(=O)NCC(=O)OC(C)C(=O)NCCC2=CCCCC2)cc1C (stereo not given) | 4.6% |
| O=C(COc1cccc2c1CCN(Cc1ccc(Cl)cc1)C2=O)N1CCOCC1 | -2.4% |
| O=C(CN1CCOc2ccccc21)N1CCCC1 | 3.6% |
| COc1ccc(-c2nc(S(=O)(=O)c3ccccc3)c(N3CCOCC3)o2)cc1 | 3.3% |
| COc1ccc(C2CC(=O)N3CN(c4ccc(C)c(Cl)c4)CSC3=C2C#N)cc1OC (stereo not given) | -27.1% |
| O=Cc1ccc2noc(-c3ccc(F)cc3)c2c1 | -86.8% |
| CCCC(CCC(=O)Nc1cc([N+](=O)[O-])ccc1O)C(=O)O (stereo not given) | 11% |
| O=c1c2[nH]c3ccccc3c2ncn1Cc1ccccn1 | 1.8% |
| COCCNC(=O)c1ccc2c(c1)NC(=O)CS2 | 53.7% (active) |
| Cc1ccc(O)c(N=Cc2sc3ccccc3c2Cl)c1 | 19.3% |
| N#C/C(=C1/CCCCCN1)c1nnc2n1CCCCC2 | -3.4% |
| COc1ccccc1NC(=O)C1=C(C)NC(=O)NC1c1ccccc1[N+](=O)[O-] (stereo not given) | 19.9% |
